Paper PMC11006913
Positions count from the first letter of the chain named.

Experiments:
Assay in all cases: PBM; 200 nM protein, PBS
Conditions in all cases: dsDNA, one strand shown
[1] = molecular target: HOXB6 (Homo sapiens, UniProt P17509 132-218, K202E)
[2] = molecular target: HOXB6 (Homo sapiens, UniProt P17509 132-218)
[3] = molecular target: T1, SIX6 (Homo sapiens, UniProt O95475 114-200, T165G)
T1 sequence: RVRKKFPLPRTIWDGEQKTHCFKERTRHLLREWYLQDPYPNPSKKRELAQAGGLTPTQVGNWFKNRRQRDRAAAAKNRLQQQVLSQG

[4] = molecular target: ALX4 (Homo sapiens, UniProt Q9H161 200-286, Q225E)
Sequence of ALX4 (Q9H161 200-286 Q225E): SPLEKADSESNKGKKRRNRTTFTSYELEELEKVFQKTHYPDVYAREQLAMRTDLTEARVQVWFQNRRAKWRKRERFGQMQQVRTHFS

[5] = molecular target: HOXC9 (Homo sapiens, UniProt P31274 178-260, R222W)
Sequence of HOXC9 (P31274 178-260 R222W): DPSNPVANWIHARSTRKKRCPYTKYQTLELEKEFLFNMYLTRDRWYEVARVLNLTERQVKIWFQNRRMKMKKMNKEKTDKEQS

[6] = molecular target: HOXB9 (Homo sapiens, UniProt P17482 171-250)
Sequence of HOXB9 (Homo sapiens, UniProt P17482 171-250) (P17482 171-250): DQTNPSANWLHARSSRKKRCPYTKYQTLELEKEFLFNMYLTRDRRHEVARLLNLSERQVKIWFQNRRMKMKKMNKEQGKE

[7] = molecular target: HOXB9 (Homo sapiens, UniProt P17482 171-250, R186Q)
Sequence of HOXB9 (Homo sapiens, UniProt P17482 171-250, R186Q) (P17482 171-250 R186Q): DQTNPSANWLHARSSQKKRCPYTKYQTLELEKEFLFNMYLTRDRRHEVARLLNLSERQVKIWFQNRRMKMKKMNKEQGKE

[8] = molecular target: T2, NKX2-6 (Homo sapiens, UniProt A6NCS4 118-204, R150C)
T2 sequence: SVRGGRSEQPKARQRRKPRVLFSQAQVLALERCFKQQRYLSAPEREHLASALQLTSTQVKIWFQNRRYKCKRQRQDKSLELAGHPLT

[9] = molecular target: PROP1 (Homo sapiens, UniProt O75360 56-141)
Sequence of PROP1 (Homo sapiens, UniProt O75360 56-141) (O75360 56-141): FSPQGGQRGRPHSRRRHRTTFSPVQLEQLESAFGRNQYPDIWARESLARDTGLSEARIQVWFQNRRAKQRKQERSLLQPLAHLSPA

[10] = molecular target: PROP1 (Homo sapiens, UniProt O75360 56-141, R99H)
Sequence of PROP1 (Homo sapiens, UniProt O75360 56-141, R99H) (O75360 56-141 R99H): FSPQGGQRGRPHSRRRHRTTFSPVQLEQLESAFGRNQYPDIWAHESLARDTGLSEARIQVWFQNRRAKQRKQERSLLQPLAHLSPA

[11] = molecular target: PROP1 (Homo sapiens, UniProt O75360 56-141, F88S)
Sequence of PROP1 (Homo sapiens, UniProt O75360 56-141, F88S) (O75360 56-141 F88S): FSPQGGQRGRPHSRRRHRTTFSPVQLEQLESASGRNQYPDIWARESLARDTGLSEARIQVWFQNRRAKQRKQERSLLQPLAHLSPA

[12] = molecular target: ALX1 (Homo sapiens, UniProt Q15699 118-204, L144V)
Sequence of ALX1 (Homo sapiens, UniProt Q15699 118-204, L144V) (Q15699 118-204 L144V): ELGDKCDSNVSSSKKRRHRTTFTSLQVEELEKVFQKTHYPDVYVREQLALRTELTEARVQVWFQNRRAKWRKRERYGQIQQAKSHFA

[13] = molecular target: ALX1 (Homo sapiens, UniProt Q15699 118-204, L144R)
Sequence of ALX1 (Homo sapiens, UniProt Q15699 118-204, L144R) (Q15699 118-204 L144R): as the sequence (Q15699 118-204 L144V) above, with V27R counted along it

[14] = molecular target: NKX3-2 (Homo sapiens, UniProt P78367 192-278, P234S)
Sequence of NKX3-2 (Homo sapiens, UniProt P78367 192-278, P234S) (P78367 192-278 P234S): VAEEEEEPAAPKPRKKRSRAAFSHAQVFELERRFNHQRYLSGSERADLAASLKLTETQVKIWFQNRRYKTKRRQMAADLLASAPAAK

[15] = molecular target: ALX1 (Homo sapiens, UniProt Q15699 118-204)
Sequence of ALX1 (Homo sapiens, UniProt Q15699 118-204) (Q15699 118-204): as the sequence (Q15699 118-204 L144V) above, with V27L counted along it

[16] = molecular target: NKX3-2 (Homo sapiens, UniProt P78367 192-278)
Sequence of NKX3-2 (Homo sapiens, UniProt P78367 192-278) (P78367 192-278): as the sequence (P78367 192-278 P234S) above, with S43P counted along it

[17] = molecular target: T3, NKX2-6 (Homo sapiens, UniProt A6NCS4 118-204)
T3 sequence: T2 sequence with C33R

[18] = molecular target: ALX3 (Homo sapiens, UniProt O95076 139-225, L168Q)
Sequence of ALX3 (Homo sapiens, UniProt O95076 139-225, L168Q) (O95076 139-225 L168Q): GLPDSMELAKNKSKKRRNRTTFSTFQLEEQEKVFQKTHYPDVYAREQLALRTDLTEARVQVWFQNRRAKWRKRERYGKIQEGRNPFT

[19] = molecular target: T4, NKX2-6 (Homo sapiens, UniProt A6NCS4 118-204, F151L)
T4 sequence: T2 sequence with C33R, F34L

[20] = molecular target: ALX3 (Homo sapiens, UniProt O95076 139-225, L168V)
Sequence of ALX3 (Homo sapiens, UniProt O95076 139-225, L168V) (O95076 139-225 L168V): as the sequence (O95076 139-225 L168Q) above, with Q30V counted along it

[21] = molecular target: HOXD13 (Homo sapiens, UniProt P35453 263-343, T313R)
Sequence of HOXD13 (Homo sapiens, UniProt P35453 263-343, T313R) (P35453 263-343 T313R): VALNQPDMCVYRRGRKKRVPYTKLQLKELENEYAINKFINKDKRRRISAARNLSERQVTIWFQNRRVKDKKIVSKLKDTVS

[22] = molecular target: HOXD13 (Homo sapiens, UniProt P35453 263-343)
Sequence of HOXD13 (Homo sapiens, UniProt P35453 263-343) (P35453 263-343): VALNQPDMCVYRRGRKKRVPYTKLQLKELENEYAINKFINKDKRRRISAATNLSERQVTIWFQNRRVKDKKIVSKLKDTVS

[23] = molecular target: HOXD13 (Homo sapiens, UniProt P35453 263-343, T313A)
Sequence of HOXD13 (Homo sapiens, UniProt P35453 263-343, T313A) (P35453 263-343 T313A): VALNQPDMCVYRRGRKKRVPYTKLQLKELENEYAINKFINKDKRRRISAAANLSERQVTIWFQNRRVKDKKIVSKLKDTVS

[24] = molecular target: PITX2 (Homo sapiens, UniProt Q99697 72-157)
[25] = molecular target: HOXA2 (Homo sapiens, UniProt O43364 129-215, R185T)
Sequence of HOXA2 (Homo sapiens, UniProt O43364 129-215, R185T) (O43364 129-215 R185T): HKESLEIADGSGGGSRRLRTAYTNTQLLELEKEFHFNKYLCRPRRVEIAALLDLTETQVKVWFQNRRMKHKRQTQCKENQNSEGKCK

[26] = molecular target: HOXA2 (Homo sapiens, UniProt O43364 129-215, R185K)
Sequence of HOXA2 (Homo sapiens, UniProt O43364 129-215, R185K) (O43364 129-215 R185K): as the sequence (O43364 129-215 R185T) above, with T57K counted along it

[27] = molecular target: HOXA2 (Homo sapiens, UniProt O43364 129-215, Y150S)
Sequence of HOXA2 (Homo sapiens, UniProt O43364 129-215, Y150S) (O43364 129-215 Y150S): as the sequence (O43364 129-215 R185T) above, with Y22S, T57R counted along it

[28] = molecular target: HOXA2 (Homo sapiens, UniProt O43364 129-215)
Sequence of HOXA2 (Homo sapiens, UniProt O43364 129-215) (O43364 129-215): as the sequence (O43364 129-215 R185T) above, with T57R counted along it

[29] = molecular target: CRX (Homo sapiens, UniProt O43186 26-111, R41L)
Sequence of CRX (O43186 26-111 R41L): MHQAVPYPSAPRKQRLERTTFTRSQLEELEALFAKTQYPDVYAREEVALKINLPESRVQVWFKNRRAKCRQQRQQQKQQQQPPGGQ

Sequence of HOXB6 (Homo sapiens, UniProt P17509 132-218) (P17509 132-218): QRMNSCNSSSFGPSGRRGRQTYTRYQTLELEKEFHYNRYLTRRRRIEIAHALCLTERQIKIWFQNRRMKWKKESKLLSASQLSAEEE
Sequence of HOXB6 (Homo sapiens, UniProt P17509 132-218, K202E) (P17509 132-218 K202E): as the sequence (P17509 132-218) above, with K71E counted along it

Q: Which binding signal [1] does the source give for AATGTTGT here?
A: 9.62 upbm affinity estimate (log intensity, higher = more binding, comparable within an allelic series)

Q: What about the binding signal [2] of the same sequence?
A: 10.2 upbm affinity estimate (log intensity, higher = more binding, comparable within an allelic series)

Q: Which results are given for CAAAATGG?
A: binding signal [1]: 9.63 upbm affinity estimate (log intensity, higher = more binding, comparable within an allelic series); binding signal [2]: 10.4 upbm affinity estimate (log intensity, higher = more binding, comparable within an allelic series)

Q: ATTTCATA was tested. Which binding signal [1] did it give?
A: 9.65 upbm affinity estimate (log intensity, higher = more binding, comparable within an allelic series)

Q: What about the binding signal [2] of the same sequence?
A: 10.2 upbm affinity estimate (log intensity, higher = more binding, comparable within an allelic series)

Q: Which binding signal [1] does the source give for AATGATTG here?
A: 9.68 upbm affinity estimate (log intensity, higher = more binding, comparable within an allelic series)

Q: And the binding signal [2]?
A: 10.7 upbm affinity estimate (log intensity, higher = more binding, comparable within an allelic series)

Q: Which results are given for GGTTTTTA?
A: binding signal [1]: 9.65 upbm affinity estimate (log intensity, higher = more binding, comparable within an allelic series); binding signal [2]: 10.3 upbm affinity estimate (log intensity, higher = more binding, comparable within an allelic series)

Q: What does the source list for GGCTCGAC?
A: binding signal [1]: 9.13 upbm affinity estimate (log intensity, higher = more binding, comparable within an allelic series); binding signal [2]: 8.81 upbm affinity estimate (log intensity, higher = more binding, comparable within an allelic series)

Q: How did the binding signal [3] turn out when GACACCCC was run?
A: 10.6 upbm affinity estimate (log intensity, higher = more binding, comparable within an allelic series)

Q: Which binding signal [1] does the source give for TCTCATAA here?
A: 9.55 upbm affinity estimate (log intensity, higher = more binding, comparable within an allelic series)

Q: What about the binding signal [2] of the same sequence?
A: 10.4 upbm affinity estimate (log intensity, higher = more binding, comparable within an allelic series)

Q: How did the binding signal [4] turn out when AATAAATA was run?
A: 11 upbm affinity estimate (log intensity, higher = more binding, comparable within an allelic series)

Q: And the binding signal [5]?
A: 11 upbm affinity estimate (log intensity, higher = more binding, comparable within an allelic series)

Q: GAGGGGCA was tested. Which binding signal [1] did it give?
A: 9.15 upbm affinity estimate (log intensity, higher = more binding, comparable within an allelic series)

Q: What about the binding signal [2] of the same sequence?
A: 9.24 upbm affinity estimate (log intensity, higher = more binding, comparable within an allelic series)

Q: For CGCGTGCC, which binding signal [1] is on record?
A: 9.06 upbm affinity estimate (log intensity, higher = more binding, comparable within an allelic series)

Q: What about the binding signal [2] of the same sequence?
A: 9.06 upbm affinity estimate (log intensity, higher = more binding, comparable within an allelic series)

Q: With GACACCCA as the sequence, how does the binding signal [3] read?
A: 10.5 upbm affinity estimate (log intensity, higher = more binding, comparable within an allelic series)

Q: With AAAAAAAT as the sequence, how does the binding signal [1] read?
A: 9.72 upbm affinity estimate (log intensity, higher = more binding, comparable within an allelic series)

Q: What about the binding signal [2] of the same sequence?
A: 10.2 upbm affinity estimate (log intensity, higher = more binding, comparable within an allelic series)

Q: Which results are given for CCTCGGAC?
A: binding signal [1]: 9.1 upbm affinity estimate (log intensity, higher = more binding, comparable within an allelic series); binding signal [2]: 8.96 upbm affinity estimate (log intensity, higher = more binding, comparable within an allelic series)

Q: For ATCAATAG, which binding signal [6] is on record?
A: 10.1 upbm affinity estimate (log intensity, higher = more binding, comparable within an allelic series)

Q: What about the binding signal [7] of the same sequence?
A: 10.1 upbm affinity estimate (log intensity, higher = more binding, comparable within an allelic series)

Q: How did the binding signal [8] turn out when CTGGCTCC was run?
A: 9.34 upbm affinity estimate (log intensity, higher = more binding, comparable within an allelic series)

Q: Which binding signal [8] does the source give for CCCCCACG here?
A: 9.26 upbm affinity estimate (log intensity, higher = more binding, comparable within an allelic series)

Q: What about the binding signal [9] of the same sequence?
A: 6.48 upbm affinity estimate (log intensity, higher = more binding, comparable within an allelic series)

Q: And the binding signal [10]?
A: 6.59 upbm affinity estimate (log intensity, higher = more binding, comparable within an allelic series)

Q: And the binding signal [11]?
A: 6.32 upbm affinity estimate (log intensity, higher = more binding, comparable within an allelic series)

Q: GACCGCCC was tested. Which binding signal [12] did it give?
A: 6.66 upbm affinity estimate (log intensity, higher = more binding, comparable within an allelic series)

Q: What about the binding signal [13] of the same sequence?
A: 6.49 upbm affinity estimate (log intensity, higher = more binding, comparable within an allelic series)

Q: What about the binding signal [14] of the same sequence?
A: 10.5 upbm affinity estimate (log intensity, higher = more binding, comparable within an allelic series)

Q: What about the binding signal [15] of the same sequence?
A: 6.57 upbm affinity estimate (log intensity, higher = more binding, comparable within an allelic series)

Q: What about the binding signal [16] of the same sequence?
A: 10.5 upbm affinity estimate (log intensity, higher = more binding, comparable within an allelic series)

Q: What does the source list for CCGGTTCC?
A: binding signal [12]: 6.06 upbm affinity estimate (log intensity, higher = more binding, comparable within an allelic series); binding signal [17]: 9.05 upbm affinity estimate (log intensity, higher = more binding, comparable within an allelic series); binding signal [13]: 6.02 upbm affinity estimate (log intensity, higher = more binding, comparable within an allelic series); binding signal [18]: 7.69 upbm affinity estimate (log intensity, higher = more binding, comparable within an allelic series); binding signal [19]: 9.2 upbm affinity estimate (log intensity, higher = more binding, comparable within an allelic series); binding signal [20]: 7.7 upbm affinity estimate (log intensity, higher = more binding, comparable within an allelic series); binding signal [15]: 6 upbm affinity estimate (log intensity, higher = more binding, comparable within an allelic series)

Q: With AATTTATG as the sequence, how does the binding signal [21] read?
A: 10.7 upbm affinity estimate (log intensity, higher = more binding, comparable within an allelic series)

Q: And the binding signal [22]?
A: 11.6 upbm affinity estimate (log intensity, higher = more binding, comparable within an allelic series)

Q: What about the binding signal [23] of the same sequence?
A: 11.5 upbm affinity estimate (log intensity, higher = more binding, comparable within an allelic series)

Q: Which results are given for CGCCACGC?
A: binding signal [17]: 9.43 upbm affinity estimate (log intensity, higher = more binding, comparable within an allelic series); binding signal [19]: 9.12 upbm affinity estimate (log intensity, higher = more binding, comparable within an allelic series)

Q: How did the binding signal [24] turn out when ATTACACC was run?
A: 9.68 upbm affinity estimate (log intensity, higher = more binding, comparable within an allelic series)

Q: What does the source list for CCCCCCCA?
A: binding signal [18]: 7.68 upbm affinity estimate (log intensity, higher = more binding, comparable within an allelic series); binding signal [20]: 7.64 upbm affinity estimate (log intensity, higher = more binding, comparable within an allelic series)

Q: With CCCCCGTC as the sequence, how does the binding signal [25] read?
A: 7.31 upbm affinity estimate (log intensity, higher = more binding, comparable within an allelic series)

Q: And the binding signal [26]?
A: 10.2 upbm affinity estimate (log intensity, higher = more binding, comparable within an allelic series)

Q: And the binding signal [27]?
A: 10.3 upbm affinity estimate (log intensity, higher = more binding, comparable within an allelic series)

Q: What about the binding signal [28] of the same sequence?
A: 7.2 upbm affinity estimate (log intensity, higher = more binding, comparable within an allelic series)

Q: What does the source list for CAGCCACG?
A: binding signal [25]: 7.22 upbm affinity estimate (log intensity, higher = more binding, comparable within an allelic series); binding signal [26]: 10.5 upbm affinity estimate (log intensity, higher = more binding, comparable within an allelic series); binding signal [27]: 10.4 upbm affinity estimate (log intensity, higher = more binding, comparable within an allelic series); binding signal [28]: 7.24 upbm affinity estimate (log intensity, higher = more binding, comparable within an allelic series)

Q: For AATCAGCT, which binding signal [25] is on record?
A: 10.1 upbm affinity estimate (log intensity, higher = more binding, comparable within an allelic series)

Q: What about the binding signal [26] of the same sequence?
A: 11.9 upbm affinity estimate (log intensity, higher = more binding, comparable within an allelic series)

Q: And the binding signal [27]?
A: 10.7 upbm affinity estimate (log intensity, higher = more binding, comparable within an allelic series)

Q: And the binding signal [28]?
A: 9.77 upbm affinity estimate (log intensity, higher = more binding, comparable within an allelic series)

Q: CCTGCCAC was tested. Which binding signal [25] did it give?
A: 7.29 upbm affinity estimate (log intensity, higher = more binding, comparable within an allelic series)

Q: And the binding signal [26]?
A: 10.3 upbm affinity estimate (log intensity, higher = more binding, comparable within an allelic series)

Q: What about the binding signal [27] of the same sequence?
A: 10.6 upbm affinity estimate (log intensity, higher = more binding, comparable within an allelic series)

Q: What about the binding signal [28] of the same sequence?
A: 7.12 upbm affinity estimate (log intensity, higher = more binding, comparable within an allelic series)

Q: Which results are given for CAGTTAAG?
A: binding signal [25]: 9.01 upbm affinity estimate (log intensity, higher = more binding, comparable within an allelic series); binding signal [26]: 11.5 upbm affinity estimate (log intensity, higher = more binding, comparable within an allelic series); binding signal [28]: 8.89 upbm affinity estimate (log intensity, higher = more binding, comparable within an allelic series)

Q: With ACTAATGC as the sequence, how does the binding signal [25] read?
A: 10.2 upbm affinity estimate (log intensity, higher = more binding, comparable within an allelic series)

Q: And the binding signal [26]?
A: 12.2 upbm affinity estimate (log intensity, higher = more binding, comparable within an allelic series)

Q: What about the binding signal [27] of the same sequence?
A: 10.7 upbm affinity estimate (log intensity, higher = more binding, comparable within an allelic series)

Q: What about the binding signal [29] of the same sequence?
A: 10.1 upbm affinity estimate (log intensity, higher = more binding, comparable within an allelic series)

Q: What about the binding signal [28] of the same sequence?
A: 10.5 upbm affinity estimate (log intensity, higher = more binding, comparable within an allelic series)

Q: What does the source list for TACTTTAA?
A: binding signal [25]: 9.67 upbm affinity estimate (log intensity, higher = more binding, comparable within an allelic series); binding signal [26]: 11.6 upbm affinity estimate (log intensity, higher = more binding, comparable within an allelic series); binding signal [27]: 10.8 upbm affinity estimate (log intensity, higher = more binding, comparable within an allelic series); binding signal [28]: 9.6 upbm affinity estimate (log intensity, higher = more binding, comparable within an allelic series)
